Vaccinia mCherry: qHTS for Stage-Specific Inhibitors of Vaccinia Orthopoxvirus: mCherry Reporter Primary qHTS; Potency, µM (top dose mostly 36.5 µM), for the others: at the top dose activity change, negative = inhibition, actives largely listed as inhibitors; AID 720579, 2013; Vaccinia virus mCherry reporter infection, fluorescence; 310,000 compounds, 0.63% hits; calls by dose curve; tested in A549 cells; note: potency is the fitted concentration of half-maximal effect; nearly all actives have a fitted effect of over 35% in size
LASV entry inh: qHTS for Inhibitors of binding or entry into cells for Lassa Virus; 300,000 compounds, 1.2% hits; Potency, µM (titrated, usually from 37.9 µM), without a hit: top-dose activity change, negative = inhibition, usual class: inhibitors; Lassa virus pseudotype entry inhibition, cell reporter; AID 540256, 2011; calls by dose curve; tested in HEK293 cells; note: potency is the fitted concentration of half-maximal effect; nearly all actives have a fitted effect of over 50% in size
HCMV antiviral: qHTS Assay for inhibitors of the human cytomegalovirus (HCMV). HFF cells, HCMV-luciferase reporter, 72 h; hits give low values. activity change, negative = inhibition, % at 57.5 µM. 410,000 compounds, 4.5% hits; in the data active = activity change below about -60%; inconclusive = no clear call, values can overlap the other calls; inactive = above about -39%
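Screen run at 2 compound doses on HFFs infected with reporter HCMV, MOI 1 PFU/cell. Luciferase activity from cell lysates at 72 h post infection gave inhibition relative to buffer-only and Salinomycin wells.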
HCV inh: qHTS Assay for Inhibitors of Hepatitis C Virus (HCV). Huh7.5.1 HCVcc-Cre infection, luciferase reporter, 44 h. Potency, µM (series often up to 41.8 µM), without a hit: at the top dose activity change, negative = inhibition, actives largely listed as inhibitors. 340,000 compounds, 3.4% hits. AID 651820, 2012; active = well fitted inhibition curve with a large enough effect; inconclusive = small, poorly fitted or top-dose-only effect, or another doubt; inactive = no such curve, though single readings can be large or run the other way; note: potency is the fitted concentration of half-maximal effect
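HCVcc-Cre virus at an moi near 0.5 was added right after compound to cells cultured 4 h from seeding (1,000 cells/well). Luciferase activity was determined 44 h later, 15 min after substrate addition at RT.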
MARV entry inh: qHTS for inhibitors of binding or entry into cells for Marburg Virus. Marburg virus pseudotyped entry inhibition, cell reporter. 300,000 compounds, 1.8% hits. AID 540276, 2011. Potency, µM (top dose mostly 37.8 µM), inactives show top-dose activity change, negative = inhibition, usual class: inhibitors; calls by dose curve; tested in HEK293 cells; note: potency is the fitted concentration of half-maximal effect
Vaccinia Venus: qHTS for Stage-Specific Inhibitors of Vaccinia Orthopoxvirus: Venus Reporter Primary qHTS; 330,000 compounds, 0.46% hits; Vaccinia virus Venus reporter expression, fluorescence; AID 720580, 2013; Potency, µM (top dose mostly 36.5 µM), for the others: at the top dose activity change, negative = inhibition, hits mostly inhibitors; calls by dose curve; tested in A549 cells; note: potency is the fitted concentration of half-maximal effect; nearly all actives have a fitted effect of over 30% in size
Starred values were filed as active, the others as inactive; [ ] = dose if it differs, or a comment. Rows were chosen to be rich in hits. Some 7.8% of all compounds tested hit in one or more screens of this group. % is set by controls: 0 for no effect and ±100 for the full control effect.

What do the screens show for `C=C(C)CNC(=S)NNC(=O)CCn1c2cc(Cl)ccc2c2ccc(Cl)cc21`?
Vaccinia mCherry: inactive; LASV entry inh: 0.3%; HCMV antiviral: -24.2; HCV inh: -8.1%; MARV entry inh: inconclusive; Vaccinia Venus: -21.5%

How did COCCn1c(C)cc(C(=O)CSc2nc3ccccc3c(=O)[nH]2)c1C do in these assays?
LASV entry inh: inconclusive; HCMV antiviral: 15.4; HCV inh: 8.91µM*; MARV entry inh: inconclusive

How did COc1ccccc1C(CNC(=O)c1cccc(S(=O)(=O)Nc2ccc(C)cc2)c1)N(C)C (stereo not given) do in these assays?
Vaccinia mCherry: inactive; LASV entry inh: -16.4%; HCMV antiviral: -76.4*; MARV entry inh: inconclusive; Vaccinia Venus: -23.7%

What do the screens show for `CCOc1cc(CNC(=O)c2ccc3c(c2)nc2n3CCCCC2)ccc1OC`?
Vaccinia mCherry: -12.8%; LASV entry inh: 6.3%[46.1 µM]; HCMV antiviral: -14.1; Vaccinia Venus: -9.8%

How did Cc1ncc2c(c1CNC(=O)c1ccc3c(c1)OCO3)CCN(C(=O)/C=C/c1ccc(Cl)cc1)C2 do in these assays?
Vaccinia mCherry: -2.9%; Vaccinia Venus: 15.1%

Results for Cc1cc(Br)ccc1NC(=O)c1coc(=O)c2ccccc12 ?
Vaccinia mCherry: -12.2%; LASV entry inh: -3.6%[46.1 µM]; HCMV antiviral: -14.2; MARV entry inh: 14.8%[46.1 µM]; Vaccinia Venus: -12.6%

What do the screens show for `CCCCc1ccc(NC(=O)c2ccc3c(c2)CCN3S(=O)(=O)CC)cc1`?
Vaccinia mCherry: inconclusive; LASV entry inh: inconclusive; HCMV antiviral: -63.8*; MARV entry inh: 1.3%[46.1 µM]; Vaccinia Venus: inconclusive

How did COc1ccc(Cl)cc1NC(=O)CN(C)C(=O)c1cc2c(F)cccc2s1 do in these assays?
HCMV antiviral: -26.6; HCV inh: 3.98µM*

What do the screens show for `Cc1cccc(-c2noc(-c3ccc(N4CCN(C)CC4)c([N+](=O)[O-])c3)n2)c1`?
Vaccinia mCherry: -19.3%; LASV entry inh: -22.5%[46.1 µM]; HCMV antiviral: -77.7*; MARV entry inh: -2.5%[46.1 µM]; Vaccinia Venus: -9.8%

Results for OC[C@H]1O[C@@H](n2cnc3c(NCc4ccco4)ncnc32)[C@H](O)[C@@H]1O ?
Vaccinia mCherry: 10µM*; HCMV antiviral: -38.7; HCV inh: 17.8µM*; Vaccinia Venus: inconclusive

How did CCN(CC)C(=O)C1CCCc2c1[nH]c1ccc(Cl)cc21 (stereo not given) do in these assays?
Vaccinia mCherry: 8.6%; HCMV antiviral: 0.9; HCV inh: inconclusive; Vaccinia Venus: 4.6%

How did Cc1ccc(-c2c3c(nc4sc(C(N)=O)c(N)c24)CCCC3)o1 do in these assays?
Vaccinia mCherry: -20.5%; LASV entry inh: -19.0%; HCMV antiviral: -24.3; HCV inh: -14.9%; MARV entry inh: -2.3%; Vaccinia Venus: -11.7%

How did C(=C\c1nc2ccccc2s1)/c1ccc2c(c1)OCO2 do in these assays?
Vaccinia mCherry: inconclusive; Vaccinia Venus: -21.5%

What do the screens show for `Cc1ccc(S(=O)(=O)N(CCc2ccccc2)CC(=O)Nc2ccc(Br)cc2)cc1`?
Vaccinia mCherry: -21.1%; LASV entry inh: 4.0%[46.1 µM]; HCMV antiviral: -21.6; Vaccinia Venus: -14.2%

What do the screens show for `CC(C)C(C)NC(=O)CN1C(=O)NC2(CCCCCC2)C1=O` (stereo not given)?
Vaccinia mCherry: inactive; LASV entry inh: 13.4%[46.1 µM]; HCMV antiviral: -27.6; HCV inh: 17.1%; MARV entry inh: 0.2%[46.1 µM]; Vaccinia Venus: 2.7%

What do the screens show for `Cc1cccc(Nc2nc(C)nc3c2oc2ccccc23)c1`?
HCMV antiviral: 69.2; HCV inh: 12.6µM*
